p53 reactivator = qHTS assay for re-activators of p53 using a Luc reporter. H1299 p53-A138V BP100-luciferase reporter, luminescence, 24 h. Potency, µM (series often up to 92.2 µM), for the others: at the highest dose activity change, positive = activation, usual class: activators. 320,000 compounds, 0.063% hits; note: potency is the fitted concentration of half-maximal effect; % of control where 0% means no effect; nearly all actives have a fitted effect of over 45% in size
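H1299 (p53-null), stable ts p53-A138V + BP100-Luc; 1000 cells/well, Opti-MEM/10% FBS; cpd 4 pt, 1:5; 24 h, 37 deg C, 5% CO2; detection reagent 10 min RT; luminescence.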
IL-2 act = qHTS of IL-2 Activators | IL-2 activation reporter assay, cell-based qHTS; stimulated with anti-CD3/CD4/CD28 beads; in transgenic mouse T cells | AID 652025, 2013 | 360,000 compounds, 0.065% hits | activation, % (series mostly up to about 46 µM); in the data active = activation above about 50%; inconclusive = mostly about 30% to 49%; note: 0% is about no effect
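Readout: EGFP and DsRed signals by fluorescent plate cytometry. Unstimulated transgenic mouse T cells received compound 60 min before antibody-bead stimulation, then incubated 18 h at 37 degrees C.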
A549 tox-1 = Nrf2 qHTS screen for inhibitors: counterscreen for cytotoxicity; A549 ARE-Fluc cells, CellTiter-Fluor viability, 18-24 h; Potency, µM (highest dose often 46 µM), for inactives: at the highest dose activity change, negative = cytotoxicity, most hits filed as inhibitors; 390,000 compounds, 0.16% hits; AID 504648, 2011; note: potency is the fitted concentration of half-maximal effect; % is set by controls: 0 for no effect and ±100 for the full control effect
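A549 ARE_Fluc cells in 5% FBS OPTI-MEM were exposed to compounds in concentration-response for 18-24 h at 37 deg C. Viability was read by CellTiter-Fluor fluorescence (Ex 405/Em 525) after 30 min, before the luciferase read.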
Nrf2 block = Nrf2 qHTS screen for inhibitors; A549 ARE-Fluc reporter, luciferase luminescence, 18-24 h; Potency, µM (highest dose often 46 µM), for the others: at the highest dose activity change, negative = inhibition, most hits filed as inhibitors; 360,000 compounds, 2.1% hits; note: potency is the fitted concentration of half-maximal effect; % is set by controls: 0 for no effect and ±100 for the full control effect; nearly all actives have a fitted effect of over 60% in size
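Nrf2 function is reported as luminescence of an ARE-controlled luciferase in A549 cells. Compounds were tested at several concentrations, and a CellTiter-Fluor read on the same wells flagged cytotoxicity.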
BRCA1 expr up = qHTS Assay to Identify Small Molecule Activators of BRCA1 Expression. MCF7-BRCA1-FFLuc reporter, luminescence, 48 h; response scale: scaled: vehicle 0%, 10 µM genistein 100%. Potency, µM (series often up to 46.1 µM), for inactives: top-dose activation, usual class: activators. 380,000 compounds, 1.1% hits. AID 624202, 2012; note: potency is the fitted concentration of half-maximal effect; nearly all actives have a fitted effect of over 80% in size
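48 h compound treatment of MCF7-BRCA1-FFLuc cells (phenol-red free MEM, 37 °C), then 15 min with luciferase substrate and luminescence imaging.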
Nrf2 ARE act = qHTS of Nrf2 Activators; AREc32 ARE-luciferase reporter (MCF7-derived line), luminescence, 24 h; Potency, µM (titrated, usually from 46.1 µM), for inactives: at the highest dose activation, most hits filed as activators; 410,000 compounds, 0.31% hits; note: potency is the fitted concentration of half-maximal effect; % of control where 0% means no effect; nearly all actives have a fitted effect of over 65% in size
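Nrf2 activation is followed as ARE-luciferase induction in the AREc32 line after one day of compound treatment; luminescence is read with Steady-Glo.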
FLuc counter 3 = Nrf2 qHTS screen for inhibitors: Purified Fluc Biochemical Counterscreen for Hit Validation; Potency, µM (highest dose often 57.5 µM), without a hit: at the highest dose activity change, negative = inhibition, actives largely listed as inhibitors; 1,400 compounds, 4% hits; purified firefly luciferase, luminescence inhibition; shares compounds with Nrf2 block; note: potency is the fitted concentration of half-maximal effect; % is set by controls: 0 for no effect and ±100 for the full control effect; nearly all actives have a fitted effect of over 65% in size
Target sequence (P08659 whole entry, looked up): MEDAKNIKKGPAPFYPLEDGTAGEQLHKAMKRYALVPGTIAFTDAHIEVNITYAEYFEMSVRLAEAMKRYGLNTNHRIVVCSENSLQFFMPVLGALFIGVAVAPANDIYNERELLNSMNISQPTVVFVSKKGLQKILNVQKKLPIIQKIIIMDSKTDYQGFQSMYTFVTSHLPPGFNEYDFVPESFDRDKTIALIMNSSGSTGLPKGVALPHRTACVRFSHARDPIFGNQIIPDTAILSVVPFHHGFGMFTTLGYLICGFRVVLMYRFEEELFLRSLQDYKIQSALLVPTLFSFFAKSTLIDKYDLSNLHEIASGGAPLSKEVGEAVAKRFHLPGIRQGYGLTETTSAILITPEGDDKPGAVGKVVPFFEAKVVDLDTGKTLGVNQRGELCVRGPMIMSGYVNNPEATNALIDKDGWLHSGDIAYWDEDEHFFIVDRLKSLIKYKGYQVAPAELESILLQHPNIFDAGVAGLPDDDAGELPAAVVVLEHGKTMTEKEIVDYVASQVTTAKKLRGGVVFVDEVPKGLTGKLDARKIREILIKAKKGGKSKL
A549 tox-2 = Nrf2 qHTS screen for inhibitors: A549 ARE-Fluc Cytotoxicity Counterscreen for Hit Validation. A549 ARE-Fluc cells, cytotoxicity counterscreen. 1,400 compounds, 2% hits. Potency, µM (series often up to 46.1 µM), without a hit: top-dose activity change, negative = cytotoxicity, usual class: inhibitors. shares compounds with Nrf2 block;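 note: potency is the fitted concentration of half-maximal effect; cells exposed to compounds for 18 to 24 hours; % is set by controls: 0 for no effect and ±100 for the full control effect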
Nrf2 ARE inh = Nrf2 qHTS screen for inhibitors: Nrf2 A549 ARE-Fluc Confirmation Assay for Hit Validation; A549 ARE-firefly luciferase reporter, luminescence; Potency, µM (highest dose often 46.1 µM), inactives show at the highest dose activity change, negative = inhibition, hits mostly inhibitors; 1,400 compounds, 74% hits; shares compounds with Nrf2 block; AID 720524, 2013; note: potency is the fitted concentration of half-maximal effect; % is set by controls: 0 for no effect and ±100 for the full control effect; nearly all actives have a fitted effect of over 65% in size
* hit, by the source's call; ? = inconclusive; · = no result given; [ ] = remark or other dose. Hits are enriched below; roughly 3.2% of the tested compounds scored in any of these assays. Unless noted, calls come from the whole dose curve; as a rule, active = well fitted curve in the direction sought with a large enough effect; inconclusive = small, poorly fitted or top-dose-only effect, or another doubt; inactive = no such curve, though single readings can be large; an effect the other way counts as inactive or inconclusive.

SMILES	p53 reactivator	IL-2 act	A549 tox-1	Nrf2 block	BRCA1 expr up	Nrf2 ARE act	FLuc counter 3	A549 tox-2	Nrf2 ARE inh
CN(Cc1cccs1)c1ncnc2ccc(-c3ccc4cn(C)nc4c3)cc12	·	·	1%	-6%	·	·	·	·	·
C=CCOc1ccc(CN(C)C(=O)c2ccc(CNS(=O)(=O)c3ccc(C)c(C)c3)cc2)cc1	14%	0	?	9.2µM*	-46%	1%	0%	-25%	?
CN(C)c1ccc(/C=C/c2cccc3cc4ccccc4nc23)cc1	·	·	·	·	-68%	·	19µM*	?	1.6µM*
CC(C)CCOc1cccc(OCC(=O)Nc2ccncc2)c1	2%	0	1%	9.2µM*	9%	3%	-17%	-4%	3.7µM*
Cc1ccc(-c2csc(NC(=O)Cc3ccc(F)cc3)n2)o1	12%	-3	2%	0%	29%	5%	·	·	·
O=C(CSc1c2c(nc3ccc(Cl)cc13)CCCC2)N1CCN(c2ccc(Cl)cc2)CC1	·	·	?	2.9µM*	·	9%	-1%	?	21µM*
COc1ccc(-c2nc3ccccc3n3c(-c4ccccc4)c4c(=O)n(C)c(=O)n(C)c4c23)cc1OC	·	·	-1%	-16%	·	-1%	·	·	·
CC(C)(C)OC(=O)NCCCC[C@H](NC(=O)c1nc[nH]c1C(=O)NC(c1ccccc1)c1ccccc1)C(=O)OC(C)(C)C	-2%	-4	?	3.7µM*	-30%	4%	0%	?	21µM*
Cc1cc(Cl)c(S(=O)(=O)N2CCN(c3ccc(F)cc3)CC2)cc1OCC(=O)NC1CCCCC1	2%	1	-28%	0.29µM*	-79%	0%	1%	-27%	0.73µM*
O=S(=O)(c1ccc2c(c1)OCCO2)N1CCC(c2nc3ccccc3s2)CC1	3%	-2	0%[1.84 µM]	3.3µM*	-67%	0%	-1%	-7%	-48%
CC(=O)N1c2ccc(S(=O)(=O)NCC3CCC(C(=O)Nc4cccc(C)c4)CC3)cc2CC1C (centres undefined)	·	·	-2%	?	·	6%	·	·	·
c1cc2[nH]snc2c2nc(C3CC3)nc12	7%	-2	-5%	7.3µM*	33%	2%	?	0%	13µM*
Cc1ccc(S(=O)(=O)c2c(N)n(Cc3ccco3)c3nc4ccccc4nc23)cc1C	-8%	0	?	?	-71%	2%	·	·	·
CC[C@]12c3[nH]c4ccc(Cl)cc4c3CCN1C(=O)[C@@H](CC(=O)NC/C=C(\C)CCC=C(C)C)C[C@@H]2C(=O)N1CCN(C(=O)c2ccco2)CC1	-1%	-1	?	6.5µM*	-72%	-1%	3%	?	16µM*
O=C(Nc1cccc(Cl)c1)c1c(NC(=O)C(F)(F)F)sc2c1CCCC2	·	·	?	?	·	0%	·	·	·
CCCCNC(=O)C(CC)n1c(SCc2cccc(F)c2)nc2ccncc21 (centres undefined)	·	·	-4%	?	-27%	·	·	·	·
COc1cc(CNCc2ccc(OC)cc2OC)cc(OC)c1	-3%	0	-7%	7.3µM*	3%	0%	3%	-3%	?
CCCCOc1ccccc1NC(=O)c1ccco1	-2%	0	1%	-9%	12%	0%	·	·	·
COc1ccc(-c2nc(CSCC(=O)N3CCN(c4ccccc4F)CC3)c(C)o2)cc1	·	·	?	5.8µM*	·	-1%	-22%	-16%	9.2µM*
Cc1cccc(CC(=O)Nc2ccc3nc(N4CCC(C)CC4)cc(C)c3c2)c1	·	·	7%	0%[9.27 µM]	5%	0%	·	·	·
CC(=O)N1CCN(c2ccc(Oc3ccc([N+](=O)[O-])c(C(F)(F)F)c3)cc2)CC1	-6%	0	?	8.2µM*	-31%	0%	-1%	-9%	8.2µM*
OCCC1CN(Cc2nc(-c3ccc(F)cc3)cs2)CCN1CCc1ccccc1 (centres undefined)	-2%	-1	-14%	?	0%	3%	·	·	·
CC1=C(C(=O)Nc2cccnc2)C(c2ccc(F)cc2)n2nc(SCc3ccccc3F)nc2N1 (centres undefined)	·	·	6%	-5%[9.27 µM]	4%	0%	·	·	·
CCN(Cc1ccccc1)c1ccc(/C=N/N2CCOCC2)cc1	?	-2	-3%	?	62%	5%	·	·	·
COc1ccc(C2=Nn3c([n+](C)c4ccccc43)SC2)cc1	10%	-3	-25%	2.1µM*	-63%	0%	0%	?	·
SMILES	p53 reactivator	IL-2 act	A549 tox-1	Nrf2 block	BRCA1 expr up	Nrf2 ARE act	FLuc counter 3	A549 tox-2	Nrf2 ARE inh
Cc1ccc(Nc2c(-c3ccccn3)nc3cccc(C)n23)cc1	24%	-3	?	6.5µM*	-71%	3%	-8%	?	5.2µM*
COc1ccc(-c2ocnc2C(=O)NCc2nn(-c3ccccc3)nc2C)cc1	0%	2	4%	2.9µM*	-39%	0%	-2%	-6%	5.8µM*
Cc1ccc(Cn2cc(C(=O)c3ccc(F)cc3)c(=O)c3cc4c(cc32)OCO4)cc1	·	·	-2%	?	·	0%	·	·	·
CN1/C(=C\C(=O)C[n+]2ccc(C(=O)c3ccccc3)cc2)C(C)(C)c2ccccc21	1%	-2	-19%	5.2µM*	-47%	0%	-1%	-17%	5.2µM*
O=C(Nc1ccccc1Cl)N1CCN(c2ccc3nnc(-c4ccc(F)cc4)n3n2)CC1	-15%	3	-9%	?	-47%	0%	·	·	·
O=C(Cn1cc(CN(Cc2ccccc2)Cc2ccccc2)nn1)Nc1cc(C(F)(F)F)ccc1Cl	·	·	-6%	18%	·	·	·	·	·
COc1ccc(-c2nnc3n2N=C(c2ccc(OC)cc2OC)CS3)cc1	·	·	-5%	20%	·	·	·	·	·
O=S(=O)(c1cccc(O)c1)N1CCN(S(=O)(=O)c2c(F)cccc2F)CC1	·	·	-1%	3%	·	·	·	·	·
N#CCC(=O)N/N=C/c1ccc(OC2CSC2)cc1	-1%	0	7%	1%	-3%	3%	·	·	·
CC(=NNC(=S)N1CCC1)c1ccccn1	·	-1	?	0.13µM*	?	?	-18%	?	0.65µM*

From PubChem
